Laboratory results published in PubChem BioAssay AID1159580 (chemical genetic matrix, 2015).
“And” between values parts separate entries of the source, which are not always exact repeats. Equal entries are not always repeated. In all, about 5,500 compounds went through this assay and about 2,000 (36%) were called active. Inconclusive results (about 18%) are left out. No stated cut-off is given here; in the data, active means normalized growth mostly below about 0.91 (no sharp cut-off); inconclusive means no clear call, values can overlap the other calls; inactive means mostly above about 0.92. The list shows a part of the results. Some compounds were tested as several samples or in several runs, with calls that do not always agree.

Assay: chemical genetic growth profiling, strain panel (AID 1159580);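 further: tested at 20 µM; growth read once vehicle control cultures reached saturation at 30 °C; 1 = growth at the plate median or of vehicle wells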
Conditions: growth OD

Measured: normalized growth

CCCCCCCCCCCCCCCCCC(=O)OC(CC(=O)O)C[N+](C)(C)C (stereo not drawn)
0.892 (inactive) and 0.209 (active): S. cerevisiae deletion strains, locus YPL055C, strain LGE1, stronger effect = lower value
0.983 (inactive) and 0.182 (active): S. cerevisiae deletion strains, locus YNL322C, strain KRE1, stronger effect = lower value
1 (inactive) and 0.232 (active): S. cerevisiae deletion strains, locus YMR263W, strain SAP30, stronger effect = lower value
active: S. cerevisiae deletion strains, locus YAL013W, strain DEP1, stronger effect = lower value 0.117 | S. cerevisiae deletion strains, locus YAL040C, strain CLN3, stronger effect = lower value 0.47 | S. cerevisiae deletion strains, locus YBR021W, strain FUR4, stronger effect = lower value 0.0953 | S. cerevisiae deletion strains, locus YCL029C, strain bik1, stronger effect = lower value 0.316 | S. cerevisiae deletion strains, locus YDL035C, strain GPR1, stronger effect = lower value 0.283 | S. cerevisiae deletion strains, locus YDL074C, strain BRE1, stronger effect = lower value 0.238 | S. cerevisiae deletion strains, locus YDL101C, strain DUN1, stronger effect = lower value 0.374 | S. cerevisiae deletion strains, locus YDL134C, strain PPH21, stronger effect = lower value 0.142 | S. cerevisiae deletion strains, locus YDL185W, strain tfp1, stronger effect = lower value 0.0578 | S. cerevisiae deletion strains, locus YDL192W, strain arf1, stronger effect = lower value 0.917 | S. cerevisiae deletion strains, locus YDR101C, strain arx1, stronger effect = lower value 0.679 | S. cerevisiae deletion strains, locus YDR150W, strain NUM1, stronger effect = lower value 0.583 | S. cerevisiae deletion strains, locus YDR162C, strain NBP2, stronger effect = lower value 0.0806 | S. cerevisiae deletion strains, locus YDR318W, strain mcm21, stronger effect = lower value 0.348 | S. cerevisiae deletion strains, locus YDR388W, stronger effect = lower value 0.0585 | S. cerevisiae deletion strains, locus YDR502C, strain sam2, stronger effect = lower value 0.619 | S. cerevisiae deletion strains, locus YEL061C, strain CIN8, stronger effect = lower value 0.44 | S. cerevisiae deletion strains, locus YER110C, stronger effect = lower value 0.156 | S. cerevisiae deletion strains, locus YER155C, strain BEM2, stronger effect = lower value 0.274 | S. cerevisiae deletion strains, locus YER167W, strain BCK2, stronger effect = lower value 0.214 | S. cerevisiae deletion strains, locus YGL078C, strain dbp3, stronger effect = lower value 0.62 | S. cerevisiae deletion strains, locus YGL086W, strain mad1, stronger effect = lower value 0.23 | S. cerevisiae deletion strains, locus YGL248W, strain PDE1, stronger effect = lower value 0.153 | S. cerevisiae deletion strains, locus YGR135W, strain pre9, stronger effect = lower value 0.185 | S. cerevisiae deletion strains, locus YGR229C, strain SMI1, stronger effect = lower value 0.797 and 0.0756 | S. cerevisiae deletion strains, locus YGR252W, strain gcn5, stronger effect = lower value 0.155 | S. cerevisiae deletion strains, locus YHR030C, strain SLT2, stronger effect = lower value 0.109 | S. cerevisiae deletion strains, locus YHR079C, strain IRE1 (second series), stronger effect = lower value 0.585 | S. cerevisiae deletion strains, locus YHR094C, strain hxt1, stronger effect = lower value 0.608 | S. cerevisiae deletion strains, locus YHR129C, strain ARP1, stronger effect = lower value 0.637 | S. cerevisiae deletion strains, locus YHR200W, strain rpn10, stronger effect = lower value 0.871 | S. cerevisiae deletion strains, locus YIL066C, strain RNR3, stronger effect = lower value 0.0537 | S. cerevisiae deletion strains, locus YIL073C, strain SPO22, stronger effect = lower value 0.108 | S. cerevisiae deletion strains, locus YIL125W, strain kgd1, stronger effect = lower value 0.59 | S. cerevisiae deletion strains, locus YIR030C, strain dcg1, stronger effect = lower value 0.587 | S. cerevisiae deletion strains, locus YJL095W, strain BCK1, stronger effect = lower value 0.0851 | S. cerevisiae deletion strains, locus YJL187C, strain SWE1 (second series), stronger effect = lower value 0.571 | S. cerevisiae deletion strains, locus YJR043C, strain POL32, stronger effect = lower value 0.567 | S. cerevisiae deletion strains, locus YJR075W, strain HOC1, stronger effect = lower value 0.146 | S. cerevisiae deletion strains, locus YKL009W, strain mrt4, stronger effect = lower value 0.504 | S. cerevisiae deletion strains, locus YKL085W, strain MDH1 (second series), stronger effect = lower value 0.56 | S. cerevisiae deletion strains, locus YKL085W, strain MDH1, stronger effect = lower value 0.56 | S. cerevisiae deletion strains, locus YKL190W, strain CNB1, stronger effect = lower value 0.0864 | S. cerevisiae deletion strains, locus YKR001C, strain vps1, stronger effect = lower value 0.89 | S. cerevisiae deletion strains, locus YLR058C, strain SHM2, stronger effect = lower value 0.598 | S. cerevisiae deletion strains, locus YLR102C, strain apc9, stronger effect = lower value 0.848 | S. cerevisiae deletion strains, locus YLR268W, strain sec22, stronger effect = lower value 0.168 | S. cerevisiae deletion strains, locus YLR330W, strain CHS5, stronger effect = lower value 0.0585 | S. cerevisiae deletion strains, locus YLR342W, strain FKS1 (second series), stronger effect = lower value 0.102 | S. cerevisiae deletion strains, locus YLR371W, strain rom2, stronger effect = lower value 0.9 | S. cerevisiae deletion strains, locus YLR418C, strain cdc73, stronger effect = lower value 0.101 | S. cerevisiae deletion strains, locus YML016C, strain PPZ1, stronger effect = lower value 0.229 | S. cerevisiae deletion strains, locus YML032C, strain rad52, stronger effect = lower value 0.499 | S. cerevisiae deletion strains, locus YML124C, strain tub3, stronger effect = lower value 0.88 | S. cerevisiae deletion strains, locus YMR078C, strain ctf18, stronger effect = lower value 0.392 | S. cerevisiae deletion strains, locus YMR223W, strain ubp8, stronger effect = lower value 0.406 | S. cerevisiae deletion strains, locus YNL067W, strain RPL9B, stronger effect = lower value 0.698 | S. cerevisiae deletion strains, locus YNL128W, strain TEP1, stronger effect = lower value 0.752 | S. cerevisiae deletion strains, locus YNL153C, strain GIM3, stronger effect = lower value 0.281 | S. cerevisiae deletion strains, locus YNL175C, strain NOP13, stronger effect = lower value 0.249 | S. cerevisiae deletion strains, locus YNL197C, strain WHI3, stronger effect = lower value 0.736 | S. cerevisiae deletion strains, locus YNL224C, strain SQS1, stronger effect = lower value 0.391 | S. cerevisiae deletion strains, locus YNL233W, strain BNI4, stronger effect = lower value 0.136 | S. cerevisiae deletion strains, locus YNL250W, strain rad50, stronger effect = lower value 0.69 | S. cerevisiae deletion strains, locus YNL271C, strain bni1, stronger effect = lower value 0.736 | S. cerevisiae deletion strains, locus YNL298W, strain CLA4, stronger effect = lower value 0.192 | S. cerevisiae deletion strains, locus YNL307C, strain MCK1, stronger effect = lower value 0.0704 | S. cerevisiae deletion strains, locus YOL006C, strain TOP1, stronger effect = lower value 0.101 | S. cerevisiae deletion strains, locus YOL147C, strain pex11, stronger effect = lower value 0.118 | S. cerevisiae deletion strains, locus YOR083W, strain WHI5 (second series), stronger effect = lower value 0.102 | S. cerevisiae deletion strains, locus YOR136W, strain idh2, stronger effect = lower value 0.773 | S. cerevisiae deletion strains, locus YOR144C, strain elg1, stronger effect = lower value 0.569 | S. cerevisiae deletion strains, locus YOR184W, strain ser1, stronger effect = lower value 0.0857 | S. cerevisiae deletion strains, locus YOR316C, strain cot1, stronger effect = lower value 0.582 | S. cerevisiae deletion strains, locus YPR119W, strain clb2, stronger effect = lower value 0.796 | S. cerevisiae deletion strains, locus YPR163C, strain tif3, stronger effect = lower value 0.0804 | S. cerevisiae deletion strains, locus YPR167C, strain met16, stronger effect = lower value 0.587 | S. cerevisiae deletion strains, strain wtn01, stronger effect = lower value 0.303 | S. cerevisiae strains, strain wild type, stronger effect = lower value 0.51
1.03 (inactive) and 0.297 (active): S. cerevisiae deletion strains, locus YMR307W, strain GAS1, stronger effect = lower value
0.976 (inactive) and 0.122 (active): S. cerevisiae deletion strains, locus YGR078C, strain PAC10, stronger effect = lower value
inactive: S. cerevisiae deletion strains, locus YBR229C, strain ROT2, stronger effect = lower value 1.03 | S. cerevisiae deletion strains, locus YCL061C, strain MRC1 (second series), stronger effect = lower value 0.991 | S. cerevisiae deletion strains, locus YDR363W, strain ESC2, stronger effect = lower value 0.985 | S. cerevisiae deletion strains, locus YER002W, strain NOP16, stronger effect = lower value 1.01 | S. cerevisiae deletion strains, locus YJL134W, strain LCB3, stronger effect = lower value 1.01 | S. cerevisiae deletion strains, locus YJL168C, strain set2, stronger effect = lower value 0.956 | S. cerevisiae deletion strains, locus YKL068W, stronger effect = lower value 1 | S. cerevisiae deletion strains, locus YLR039C, strain RIC1, stronger effect = lower value 1.1 | S. cerevisiae deletion strains, locus YLR262C, strain YPT6, stronger effect = lower value 1.09 | S. cerevisiae deletion strains, locus YNR052C, strain pop2, stronger effect = lower value 0.961 | S. cerevisiae deletion strains, locus YOR061W, strain CKA2, stronger effect = lower value 0.949 | S. cerevisiae deletion strains, locus YOR069W, strain VPS5, stronger effect = lower value 1 | S. cerevisiae deletion strains, locus YPR141C, strain kar3, stronger effect = lower value 1.05
0.96 (inactive) and 0.778 (active): S. cerevisiae deletion strains, locus YPL241C, strain CIN2, stronger effect = lower value
